We go through 28 compounds from PubChem BioAssay (Tox21).

Inconclusive results are not listed. A call without a number means that no potency is given here. Unmarked numbers belong to inactive results. Activity calls are given as the source filed them. Calls follow the shape of the dose curve; as a rule, active = well fitted cell-killing curve with a large enough effect in the repeat runs; inconclusive = weak or mixed curves, or effect the other way; inactive = flat fitted curve, though single readings scatter.

A short description of this test: Nuclear factor erythroid 2-related factor 2/antioxidant responsive element (Nrf2/ARE) small molecule agonists: qHTS cell viability counter screen in human keratinocytes (AID 1919968). Also: nearly all actives have a fitted effect of over 55% in size. In outline:
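Stably transfected HaCaT (KeratinoSens), 1,500/well. Test agents in DMSO were applied for 23 h, 37 C/5% CO2. CellTiter-Fluor was incubated 1 h before the fluorescence read.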
Background: qHTS replaces the single test concentration by a dilution series.
Potency is read from the fitted curve at half-maximal effect.

Consider `Cc1ccc(C(=O)Oc2ccc(C(O)CNC(C)(C)C)cc2OC(=O)c2ccc(C)cc2)cc1` (stereo not drawn), for which the Potency entry is “inactive”.

For the compound `Cc1cccc(C)c1NC(=O)CN1CCCC1`, the Potency result is “inactive”. As for `O=C(O)C[C@H](O)C[C@H](O)/C=C/c1c(C2CC2)nc2ccccc2c1-c1ccc(F)cc1`, the activity change, negative = cytotoxicity is -15.1% [at 19 µM]. Regarding `CC(C)(C)NCC(O)COc1ccc(NC(=O)NC2CCCCC2)cc1` (stereo not drawn), the Potency result is “inactive”.

Consider `Cn1c(=O)[nH]c2ncn(C)c2c1=O`, for which the Potency result was “inactive”. On the same count and under the same terms, then `Cc1ncc([N+](=O)[O-])n1CC(C)O` (stereo not drawn), with “inactive”; and `CCOC(=O)Cn1cccc1-c1nc(-c2ccc(OC)cc2)c(-c2ccc(OC)cc2)s1`, with “inactive”. As to `CCCCN(C)C`, the Potency entry is “inactive”.

Consider `O=C(O)Cc1sc(-c2ccccc2)nc1-c1ccc(Cl)cc1`, for which the Potency entry is “inactive”. The same measure, in the same setting: for `CCCC1CCC(=O)O1` (stereo not drawn) the value was “inactive”; for `COc1ccc(C(=O)Nc2ccccc2)cc1[N+](=O)[O-]`, “inactive”. On the same count and under the same terms, for `C=COCC1CCC(CO)CC1` (stereo not drawn) the value was “inactive”; for `COc1ccc(-n2nc(CCC(=O)N(C)O)cc2-c2ccc(Cl)cc2)cc1`, “inactive”.

Turning to `CCNC(=O)C1CC(C)CCC1C(C)C` (stereo not drawn), the Potency result was “inactive”.

Take `CC(C)=CCOC(=O)c1ccccc1`: the Potency result is “inactive”. In the case of `CC(C)=CC1CC(C)CCO1` (stereo not drawn), the Potency result is “inactive”.

`O=S(=O)(O)c1ccc(Cl)cc1`: the Potency result is “inactive”.

`Clc1nc(C(Cl)(Cl)Cl)c(Cl)c(Cl)c1Cl`: the Potency is 48.6 µM (active).

In the case of `Cc1ccc(C(=O)c2ccccc2)cc1`, the Potency entry is “inactive”. The same measure, in the same setting: then `COC(=O)/C=C\C(=O)O`, with “inactive”; and `CCCCC(CC)COC(=O)COc1ccc(Cl)cc1C` (stereo not drawn), with “inactive”. Take `CCCCCCOC(=O)C(C)C`: the Potency entry was “inactive”. Still for that read-out and setting: for `Cc1cc(O)ccc1N` the value was 61.4 µM (active); for `Cc1ccc(O)cn1`, “inactive”; for `CC(C)(C)OC(=O)c1ccccc1C(=O)O`, “inactive”. Turning to `CC(=O)c1cccnc1`, the Potency entry was “inactive”.

`CC[C@@H](N)CO`: the Potency entry was “inactive”. With `NC(=O)C(c1ccccc1)(c1ccccc1)[C@@H]1CCN(CCc2ccc3c(c2)CCO3)C1`, the Potency entry was “inactive”.
